Drawing on PubChem BioAssay (NCATS), this text covers Potency, activity change, negative = inhibition and activity, negative = inhibition for 15 compounds.

Values without a mark were called inactive. Results filed as inconclusive are left out. The source made the active and inactive calls. Unless noted, the call rests on the fitted dose curve; in most records, active means well fitted curve in either direction with a large enough effect (not every such curve was filed as active); inconclusive means small, poorly fitted or top-dose-only effect, or another doubt; inactive means flat fitted curve, though single readings scatter.

For experiment [1], the target named is Lysosomal acid glucosylceramidase (Homo sapiens) (UniProt P04062). The experiment is described as follows: Glucocerebrosidase-p2 (AID 348; in the data active means potency below about 10 µM; further: potency means the concentration at half of the fitted maximal effect). The following applies: purified GBA, blue fluorogenic substrate, 40 min. An outline of the steps:
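Compounds titrated from 0.6 nM upwards against 0.2 nM enzyme in pH 5.9 citric acid/KH2PO4, taurocholate, tween-20; blue fluorogenic substrate 80 uM, 40 min room temperature, stopped and read Ex 365/Em 440 for AC50.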

Experiment [2] in a line: AP1 Signaling Pathway (AID 357).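 Further: ME-180 reporter cells stimulated with EGF at its EC50 level; on the % scale 0 is the no-effect control and ±100 the full control effect.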 Particulars: ME-180 AP-1-bla reporter, EGF-induced, beta-lactamase ratio, 5 h; at 7.69 µM (top of the series) unless noted. The method, boiled down:
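Read-out was the 460nm/530nm emission ratio (excitation 405nm) after CCF4 loading for 2.5 hours at room temperature. Cells carried an AP-1-driven beta-lactamase reporter, were stimulated with EC50 EGF plus compound for 5 hours, and AC50 values came from titrations.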

Experiment [3] has as its target Cytochrome P450 1A2 (Homo sapiens) (UniProt P05177). Kind of experiment: p450-cyp1a2 (AID 410; calls by dose curve; further: potency means the concentration at half of the fitted maximal effect;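 on activity change, negative = inhibition: -100% = full effect of reference inhibitor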). The following applies: recombinant CYP1A2, luciferin-ME demethylation, luminescence; series mostly up to 11.4 µM. An outline of the steps:
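20nM CYP1A2 with 100uM Luciferin-ME (at Km) in 100mM KPO4; compound preincubated 10 min, NADPH regeneration added, 60 min at room temperature. Luciferin quantified by luminescence after detection reagent; normalized to 57 uM furafylline.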

Experiment [4] can be described thus: NFAT Signaling Pathway (AID 444).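 Further: carbachol stimulus at about its EC50 of 1 µM final; on the % scale 0 is the no-effect control and ±100 the full control effect.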 The following applies: Jurkat NFAT-bla M1, carbachol, beta-lactamase ratio, 5 h; at 7.69 µM (top of the series) unless noted. An outline of the steps: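 Jurkat cells with NFAT-driven β-lactamase reporter and co-expressed M1 receptor, stimulated with carbachol (final 1 uM, ~EC50), compound titration, 5 h at 37 °C. CCF4 loaded 1 h at RT; 460/530 nm ratio gave %activity and AC50.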

The nature of experiment [5]: Stat Signaling Pathway (AID 446).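 Further: ME-180 cervical cancer cells given 40 pM IL-6 alongside compound; SIE-controlled beta-lactamase reporter measured as 460/530 nm FRET emission ratio; on the % scale 0 is the no-effect control and ±100 the full control effect.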 The following applies: ME-180 (cervical carcinoma) SIE beta-lactamase reporter, IL-6 stimulated, 5 h; at 7.69 µM (top of the series) unless noted. The method, boiled down:
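ME-180 cells carrying a SIE-driven beta-lactamase reporter are stimulated with 40 pM IL-6 for 5 h at 37C in the presence of compound. The 460/530 nm FRET substrate ratio is read after 2.5 h at RT. Data are normalised to 300 pM IL-6 and to 125 nM JAK inhibitor controls.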

For experiment [6], the target named is Glucocorticoid receptor (Homo sapiens) (UniProt P04150). Kind of experiment: GR-GFP Redistribution (AID 450;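 active means compounds whose dose series gives a full or clear partial fitted curve of increased nuclear translocation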; further: potency means the concentration at half of the fitted maximal effect). The following applies: U2OS GR-GFP nuclear translocation, laser cytometry, 2 h.
Sequence of Glucocorticoid receptor (Homo sapiens) (P04150 whole entry, looked up): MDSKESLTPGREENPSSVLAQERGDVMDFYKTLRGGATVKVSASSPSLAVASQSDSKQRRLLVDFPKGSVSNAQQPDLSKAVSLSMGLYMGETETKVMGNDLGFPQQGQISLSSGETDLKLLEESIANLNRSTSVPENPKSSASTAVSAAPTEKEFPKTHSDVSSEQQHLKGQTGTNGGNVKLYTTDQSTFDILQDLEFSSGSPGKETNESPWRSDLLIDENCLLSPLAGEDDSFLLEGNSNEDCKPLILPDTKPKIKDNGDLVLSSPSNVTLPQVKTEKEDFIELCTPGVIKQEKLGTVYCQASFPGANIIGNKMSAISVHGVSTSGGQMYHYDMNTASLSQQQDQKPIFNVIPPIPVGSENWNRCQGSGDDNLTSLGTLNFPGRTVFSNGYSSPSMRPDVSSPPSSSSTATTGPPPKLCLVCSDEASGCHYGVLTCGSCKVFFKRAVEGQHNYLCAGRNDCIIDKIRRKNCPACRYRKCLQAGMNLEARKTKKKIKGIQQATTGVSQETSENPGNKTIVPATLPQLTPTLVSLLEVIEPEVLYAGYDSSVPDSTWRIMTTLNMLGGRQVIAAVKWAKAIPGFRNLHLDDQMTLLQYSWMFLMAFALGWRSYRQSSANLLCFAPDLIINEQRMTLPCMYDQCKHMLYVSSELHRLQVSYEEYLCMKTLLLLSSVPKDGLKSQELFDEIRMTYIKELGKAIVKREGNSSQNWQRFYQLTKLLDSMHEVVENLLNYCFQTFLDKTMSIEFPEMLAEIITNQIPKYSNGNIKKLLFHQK
For experiment [7] the target is unchanged. The experiment is described as follows: GR-EFC Redistribution (AID 451; calls by dose curve; further: potency means the concentration at half of the fitted maximal effect). Particulars: CHO-K1 GR-EFC translocation, beta-gal luminescence, 2 h. An outline of the steps:
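CHO-K1 cells expressing nuclear EA and GR-ED fragments of b-gal; compounds titrated up to 46 uM final, 2 h at 37 C. GR nuclear translocation read as complemented b-gal luminescence after 1 h RT detection.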

For experiment [8], the target named is Mitogen-activated protein kinase 10 (Mus musculus) (UniProt Q61831). Kind of experiment: JNK3 AlphaScreen Assay (AID 530).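 Further: kinase came from lysate of stimulated human HepG2 cells; signal reports phosphorylation of biotinylated GST-cJun 1-79 at Ser73 with 10 µM ATP; on the % scale 0 is the no-effect control and ±100 the full control effect.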 The following applies: JNK3 lysate, c-Jun phosphorylation; series mostly up to 11.4 µM. The method, boiled down: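 Pre-activated (IL-1β/TNFα) JNK3 in HepG2 lysates phosphorylates biotin-GST-cJun(1-79), 10 uM ATP; anti-phospho-cJun(Ser73) AlphaScreen read at room temperature, pH 7.6 Tris buffer. Compounds pre-incubated 15 min as titrations.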
For orientation: In Alpha technology, singlet oxygen from a donor bead excites a nearby acceptor bead.

The target of experiment [9] is 3',5'-cyclic-AMP phosphodiesterase 4B (Homo sapiens) (UniProt Q07343). The experiment is described as follows: qHTS Assay for Inhibitors of PDE-IV (AID 607; active means well fitted activation curve with a large enough effect in the main read-out, with a control signal flat, not every such curve was filed as active; further: % of control where 0% means no effect). The following applies: HEK293 ACTOne CNG channel cells, membrane potential fluorescence; series mostly up to 22.9 µM. An outline of the steps:
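HEK293 ACTOne cells with CNG channel (1000/well), endogenous PDE4; membrane potential dye, compounds up to 22.9 uM final. Fluorescence Ex 535/Em 590; RO 20-1724 (100 uM final) as reference.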
In general terms: qHTS replaces the single test concentration by a dilution series.

Sequence of Lysosomal acid glucosylceramidase (Homo sapiens) (P04062 whole entry, looked up): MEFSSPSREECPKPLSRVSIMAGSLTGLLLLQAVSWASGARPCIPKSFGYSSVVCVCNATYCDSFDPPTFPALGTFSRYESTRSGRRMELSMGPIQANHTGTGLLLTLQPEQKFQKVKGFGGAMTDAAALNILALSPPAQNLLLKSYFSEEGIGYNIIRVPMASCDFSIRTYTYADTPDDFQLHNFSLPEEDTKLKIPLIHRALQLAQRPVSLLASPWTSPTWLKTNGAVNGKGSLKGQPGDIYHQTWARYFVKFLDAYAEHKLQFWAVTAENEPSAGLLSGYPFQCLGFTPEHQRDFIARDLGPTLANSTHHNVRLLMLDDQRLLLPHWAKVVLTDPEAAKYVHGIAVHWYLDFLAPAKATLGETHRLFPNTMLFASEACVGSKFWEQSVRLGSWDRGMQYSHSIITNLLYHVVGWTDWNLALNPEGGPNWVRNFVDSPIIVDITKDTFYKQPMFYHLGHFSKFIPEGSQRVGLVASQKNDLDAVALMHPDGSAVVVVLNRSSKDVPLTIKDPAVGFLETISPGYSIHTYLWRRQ
Sequence of 3',5'-cyclic-AMP phosphodiesterase 4B (Homo sapiens) (Q07343 whole entry, looked up): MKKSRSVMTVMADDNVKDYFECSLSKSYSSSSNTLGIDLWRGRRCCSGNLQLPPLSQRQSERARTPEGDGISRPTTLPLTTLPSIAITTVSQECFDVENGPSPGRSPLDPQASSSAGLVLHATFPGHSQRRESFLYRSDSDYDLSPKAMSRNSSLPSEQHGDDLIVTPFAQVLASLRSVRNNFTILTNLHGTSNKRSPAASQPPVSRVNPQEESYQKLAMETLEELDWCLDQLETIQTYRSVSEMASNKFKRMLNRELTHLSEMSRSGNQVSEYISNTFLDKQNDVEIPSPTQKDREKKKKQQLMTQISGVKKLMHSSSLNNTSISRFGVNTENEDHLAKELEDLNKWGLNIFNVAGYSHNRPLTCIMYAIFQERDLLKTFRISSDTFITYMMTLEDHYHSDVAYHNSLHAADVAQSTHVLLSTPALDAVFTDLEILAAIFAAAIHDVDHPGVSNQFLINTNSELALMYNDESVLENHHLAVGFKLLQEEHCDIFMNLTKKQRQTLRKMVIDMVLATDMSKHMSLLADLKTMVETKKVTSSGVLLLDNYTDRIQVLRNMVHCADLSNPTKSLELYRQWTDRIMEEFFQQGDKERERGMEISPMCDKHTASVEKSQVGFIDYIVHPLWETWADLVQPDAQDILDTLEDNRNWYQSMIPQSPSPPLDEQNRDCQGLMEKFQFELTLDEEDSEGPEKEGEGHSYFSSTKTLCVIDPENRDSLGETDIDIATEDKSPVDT
Sequence of Cytochrome P450 1A2 (Homo sapiens) (P05177 whole entry, looked up): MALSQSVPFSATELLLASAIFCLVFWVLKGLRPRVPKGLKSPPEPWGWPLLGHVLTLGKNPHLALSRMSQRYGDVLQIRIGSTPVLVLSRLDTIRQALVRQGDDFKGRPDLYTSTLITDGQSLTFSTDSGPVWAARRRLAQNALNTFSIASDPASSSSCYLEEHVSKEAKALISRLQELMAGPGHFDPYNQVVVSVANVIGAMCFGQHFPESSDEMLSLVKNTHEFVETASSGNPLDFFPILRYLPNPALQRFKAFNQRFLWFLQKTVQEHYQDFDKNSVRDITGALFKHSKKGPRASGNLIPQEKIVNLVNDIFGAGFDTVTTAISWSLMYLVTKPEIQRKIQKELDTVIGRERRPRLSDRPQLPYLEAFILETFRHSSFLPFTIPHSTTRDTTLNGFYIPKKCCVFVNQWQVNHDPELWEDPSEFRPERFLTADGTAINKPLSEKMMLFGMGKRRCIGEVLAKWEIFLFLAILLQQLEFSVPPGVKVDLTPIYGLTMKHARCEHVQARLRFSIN

As for `O=C1CC[C@H](NC(=O)c2ccccc2)C(=O)N1`, the figures for the Potency in experiment [1], in [6] and in experiment [7] were over 11.4 µM, over 46 µM and over 9.22 µM, respectively. The activity change, negative = inhibition was 5.12% in [2] and 4.46% in experiment [4]. Further, the Potency entry in experiment [3], in experiment [8] and in experiment [9] was “inactive” throughout. Moreover, the activity, negative = inhibition in experiment [5] was 2.96%.
In the case of `C[C@@H](N=C(N)N)C(=O)O`, the Potency in experiment [1] was over 11.4 µM; in experiment [6], over 46 µM; in experiment [7], over 9.22 µM. Besides, the activity change, negative = inhibition was -6.66% in experiment [2] and 16.8% in experiment [4]. Also, the Potency result in [3], in experiment [8] and in experiment [9] was “inactive” in each case. The activity, negative = inhibition in [5] was -6.68%.
Turning to `O=C(O)c1ccccc1C(=O)Nc1cc2c(cc1Br)-c1ccccc1C2=O`, the Potency was over 11.4 µM in [1], 0.631 µM (active) in experiment [3], over 46 µM in [6] and over 9.22 µM in experiment [7]. The activity change, negative = inhibition in [2] is -2.84%; in experiment [4], 10.3%. Further, the activity, negative = inhibition in experiment [5] is -5.27%. Further, the Potency result in experiment [8] and in experiment [9] was “inactive” throughout.
`O=C(O)Cc1c(O)ccc2ccccc12`: the Potency is over 11.4 µM in experiment [1], over 46 µM in [6] and over 9.22 µM in experiment [7]. The results for the activity change, negative = inhibition in experiment [2] and in experiment [4] were 1.11% and 12.6%, respectively. In addition, the Potency result in experiment [3], in experiment [8] and in [9] was “inactive” each time. The activity, negative = inhibition in [5] is 7.17%.
With `Cn1ccnc1C[C@@](C)(O)c1ccccc1`, the Potency in experiment [1] was over 11.4 µM; in [6] it was over 46 µM; in experiment [7], over 9.22 µM. Also, the activity change, negative = inhibition in experiment [2] is 7.99%; in [4], 2.18%. Moreover, the Potency result in experiment [3], in experiment [8] and in [9] was “inactive” in each case. Moreover, in experiment [5], the activity, negative = inhibition is 8.21%.
As for `O=C1Nc2ccccc2C1=Nc1cccc2ncccc12`, the Potency in experiment [1] is over 11.4 µM; in experiment [3], 3.98 µM (active); in experiment [6] it was over 46 µM; in experiment [7], over 9.22 µM. The activity change, negative = inhibition in experiment [2] was 5.64%; in experiment [4], -3.54%. Also, the activity, negative = inhibition in experiment [5] is 2.41%. Further, the Potency result in experiment [8] and in experiment [9] was “inactive” in each case.
As to `Nc1ncnc2c1ncn2C[C@@H](O)C(=O)O`, the Potency is over 11.4 µM in experiment [1], over 46 µM in experiment [6] and over 9.22 µM in [7]. Also, the activity change, negative = inhibition in experiment [2] is 8.44%; in experiment [4] it was 2.36%. Besides, the Potency result in experiment [3], in experiment [8] and in experiment [9] was “inactive” throughout. Moreover, the activity, negative = inhibition in [5] was -0.0646%.
Regarding `N[C@@H](Cc1cccc([N+](=O)[O-])c1)C(=O)O`, the values for the Potency in experiment [1], in [6] and in [7] were over 11.4 µM, over 46 µM and over 9.22 µM, respectively. In addition, the activity change, negative = inhibition in experiment [2] was -0.119%; in experiment [4] it was 0.16%. In addition, the Potency entry in experiment [3], in experiment [8] and in [9] was “inactive” throughout. The activity, negative = inhibition in experiment [5] was 0.761%.
Consider `O=C(O)C1(Nc2ccc(Cl)cc2)CCCC1`, for which the Potency in experiment [1] was over 11.4 µM; in [6], over 46 µM; in experiment [7], over 9.22 µM. For the same compound, the activity change, negative = inhibition in experiment [2] is -1.27%; in [4], 7.56%. Besides, the Potency entry in experiment [3], in experiment [8] and in experiment [9] was “inactive” throughout. Further, the activity, negative = inhibition in [5] was 5.72%.
On to `Nc1nc2c(c(=O)[nH]1)N[C@H](CCNc1ccc(C(=O)O)cc1)CN2`, for which the Potency in experiment [1] was over 11.4 µM; in [6] it was over 46 µM; in experiment [7] it was over 9.22 µM. Also, the activity change, negative = inhibition is -0.0764% in experiment [2] and 14.5% in experiment [4]. Further, the Potency result in experiment [3], in [8] and in [9] was “inactive” in each case. Besides, the activity, negative = inhibition in [5] was -3.77%.
For `O=C(O)[C@@H](O)c1ccc(F)cc1`, the Potency in [1] is over 11.4 µM; in experiment [6] it was over 46 µM; in experiment [7], over 9.22 µM. Also, the activity change, negative = inhibition in experiment [2] is 26.9%; in experiment [4], 11%. In addition, the Potency result in [3], in experiment [8] and in [9] was “inactive” in each case. In addition, the activity, negative = inhibition in experiment [5] is 8.22%.
`O=C1C2=C(Nc3cc([N+](=O)[O-])ccc3N2)O[C@@H]1c1c[nH]c2ccc(COc3ccccc3)cc12`: the Potency in experiment [1] is over 11.4 µM; in [3], 2.51 µM (active); in experiment [6] it was over 46 µM; in [7], over 9.22 µM. Moreover, the activity change, negative = inhibition in [2] was -21.7%; in [4], 6.34%. Moreover, the activity, negative = inhibition in [5] is 0.333%. Also, the Potency result in experiment [8] and in experiment [9] was “inactive” each time.
Consider `Nc1nccc(Nc2ccc(S(N)(=O)=O)cc2)n1`, for which the Potency in [1] is over 11.4 µM; in [6], over 46 µM; in [7] it was over 9.22 µM. For the same compound, the values for the activity change, negative = inhibition in [2] and in experiment [4] were 2.96% and -13.6%, respectively. Also, the Potency entry in experiment [3], in experiment [8] and in experiment [9] was “inactive” throughout. The activity, negative = inhibition in [5] is -5%.
As to `N[C@@H](CSCc1ccc(I)cc1)C(=O)O`, the Potency was over 11.4 µM in [1], over 46 µM in experiment [6] and over 9.22 µM in experiment [7]. The activity change, negative = inhibition was -1.51% in experiment [2], -12% [at 2.29 µM] in [3] and 0.82% in [4]. Also, in experiment [5], the activity, negative = inhibition was 10.1%. For the same compound, the Potency entry in experiment [8] and in experiment [9] was “inactive” throughout.
For the compound `O=C(O)CCC(O)=C1S(=O)(=O)OCCOS1(=O)=O`, the Potency is over 11.4 µM in [1], over 46 µM in [6] and over 9.22 µM in [7]. In addition, the values for the activity change, negative = inhibition in [2] and in experiment [4] were -1.99% and 2.36%, respectively. The Potency result in [3], in experiment [8] and in experiment [9] was “inactive” each time. In addition, the activity, negative = inhibition in [5] is 2.62%.
